High-throughput results as filed in PubChem.
Sampled rows, rich in hits. Any-hit rate of the full collection: about 3.4%.
PP5 primary – PP5 phosphatase inhibitors, primary screen, biochemical, fluorescence. Serine/threonine-protein phosphatase 5 (Homo sapiens), P53041. purified PP5c, OMFP substrate fluorescence. inhibition, % at 6.7 µM. hit rate 0.18% among 320,000. AID 1987, 2009;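 active = inhibition above the campaign's mean inhibition across all tested compounds plus 3 SD, cut at about 9.5% in these data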;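 note: 0% = DMSO only and 100% = 100 µM cantharidin control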
PAFAH2 inh – PAFAH2 enzyme inhibitors, primary screen, biochemical, fluorescence polarization, human. Platelet-activating factor acetylhydrolase 2, cytoplasmic (Homo sapiens), Q99487. recombinant PAFAH2, FP-rhodamine activity probe. inhibition, % at 3.39 µM. hit rate 0.99% among 340,000. AID 492956, 2010;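 active = inhibition above the mean over all tested compounds plus 3 SD, cut at about 30% in these data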;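 note: inhibitors block probe labeling of enzyme so polarization drops; 0% = enzyme with DMSO and 100% = wells lacking PAFAH2 protein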
pPAFAH FP inh – pPAFAH enzyme inhibitors, primary screen, biochemical, fluorescence polarization, human; inhibition, % at 3.39 µM; recombinant pPAFAH, FP-rhodamine probe fluorescence polarization; hit rate 1.5% among 330,000; Platelet-activating factor acetylhydrolase (Homo sapiens), Q13093; AID 463082, 2010;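 active = inhibition above the mean inhibition across the screen plus 3 SD, cut at about 25% in these data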;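 note: inhibitors block binding of the rhodamine activity-based probe so polarization drops; 0% = enzyme with DMSO and 100% = wells lacking pPAFAH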
PP1 inh – PP1-alpha phosphatase inhibitors, primary screen, counter-screen for PP5 inhibitor project, biochemical, fluorescence, OMFP substrate, single point. purified PP1alpha. Serine/threonine-protein phosphatase PP1-alpha catalytic subunit (Homo sapiens), P62136. inhibition, % at 6.7 µM. hit rate 0.9% among 320,000;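 active = inhibition above the mean inhibition of all tested compounds plus 3 SD, computed separately for each screening campaign, cut at about 15% in these data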
PAFAH1B2 inh – PAFAH1B2 enzyme inhibitors, primary screen, biochemical, fluorescence polarization, human | Platelet-activating factor acetylhydrolase IB subunit alpha2 (Homo sapiens), P68402 | recombinant PAFAH1B2, FP-rhodamine activity probe | inhibition, % at 3.39 µM | hit rate 1.2% among 340,000;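 active = inhibition above the mean of all tested compounds plus 3 SD, cut at about 24% in these data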;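 note: 0% = enzyme with DMSO and 100% = wells lacking PAFAH1B2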
Target sequence (P68402 whole entry, looked up): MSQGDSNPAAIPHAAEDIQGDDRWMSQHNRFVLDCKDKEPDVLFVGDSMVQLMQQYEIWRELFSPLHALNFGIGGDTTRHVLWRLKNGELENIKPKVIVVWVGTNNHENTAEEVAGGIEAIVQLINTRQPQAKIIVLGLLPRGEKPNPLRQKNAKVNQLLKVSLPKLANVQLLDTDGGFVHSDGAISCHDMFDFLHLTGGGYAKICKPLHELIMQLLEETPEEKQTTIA
PAFAH1B3 inh – PAFAH1B3 enzyme inhibitors, primary screen, biochemical, fluorescence polarization, human. hit rate 0.28% among 340,000. recombinant PAFAH1B3, FP-rhodamine probe. inhibition, % at 3.39 µM. Platelet-activating factor acetylhydrolase IB subunit alpha1 (Homo sapiens), Q15102;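 active = inhibition above the screen-wide average of all tested compounds plus 3 SD, cut at about 25% in these data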;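 note: 0% = enzyme with DMSO only and 100% = wells lacking PAFAH1B3 protein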
Target sequence (Q15102 whole entry, looked up): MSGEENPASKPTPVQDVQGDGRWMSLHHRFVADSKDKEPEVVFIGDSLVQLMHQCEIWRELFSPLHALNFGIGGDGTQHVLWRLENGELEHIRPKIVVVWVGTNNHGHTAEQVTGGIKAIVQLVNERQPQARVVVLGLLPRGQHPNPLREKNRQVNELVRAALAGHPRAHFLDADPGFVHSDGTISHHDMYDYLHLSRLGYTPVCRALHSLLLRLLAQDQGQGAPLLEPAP
PP5 conf – PP5 phosphatase inhibitors, confirmation, biochemical, fluorescence, human; shares compounds with PP5 primary; Purified PP5, fluorogenic phosphatase substrate; inhibition, % at 6.7 µM; hit rate 22% among 460; AID 2331, 2010; in the data active = inhibition above about 9.5%
PP1 counter 3x – PP1 phosphatase inhibitors, counter-screen for PP5 inhibitor project, biochemical, fluorescence, triplicate; shares compounds with PP5 primary; PP1 enzyme, fluorescent phosphatase substrate; inhibition, % at 6.7 µM; hit rate 4% among 460; AID 2355, 2010; in the data active = inhibition above about 16%
Starred values were filed as active, the others as inactive; / = not tested or not shown.

SMILES	PP5 primary	PAFAH2 inh	pPAFAH FP inh	PP1 inh	PAFAH1B2 inh	PAFAH1B3 inh	PP5 conf	PP1 counter 3x
O=C(Oc1cccc(C(=S)N2CCOCC2)c1)c1ccccc1	2.9	-2.1	5.2	5.5	6.5	-3.4	/	/
NC(=O)c1cccc(-c2cc(Nc3ccc(OC(F)(F)F)cc3)ncn2)c1	10.1*	-41.3	-3.2	10.1	1.8	-15.9	6.0	8.7
CC1CC(C)CN(C(=O)CNS(=O)(=O)c2ccc(Br)s2)C1 (configuration not stated)	2.7	4.2	-3.4	-2.2	21.5	8.0	/	/
CN(CC1CCOCC1)C(=O)CC1C(=O)NCCN1CC1CCCCC1 (configuration not stated)	1.3	-1.1	1.4	-1.5	2.3	4.6	/	/
Cn1c(=O)c2[nH]c(-c3cccnc3)nc2n(C)c1=O	13.7*	-0.9	-8.8	-1.8	1.1	3.6	-4.1	-3.5
O=S(=O)(c1ccc(Br)s1)n1cccn1	12.0*	-0.8	-0.5	-3.2	9.9	7.9	-3.2	-4.3
Cn1cc(S(=O)(=O)NC[C@H]2O[C@@H](n3cnc4c(N)ncnc43)[C@H](O)[C@@H]2O)cn1	/	-7.1	1.8	/	-1.4	6.4	/	/
Cc1ccc(S(=O)(=O)Oc2ccc(C3C4=C(CCCC4=O)N(CCC(=O)O)C4=C3C(=O)CCC4)cc2Cl)cc1	1.3	6.2	1.8	-2.6	39.3*	2.8	/	/
Cc1cc(C(=O)CSc2nc3ccccc3c(=O)[nH]2)c(C)n1CC1CCCO1 (configuration not stated)	14.6*	1.9	0.7	0.3	-0.9	5.6	-3.7	-2.0
CCSc1nc2ccccc2c(=O)n1CCc1ccc(OC)c(OC)c1	10.1*	-0.6	-6.4	-2.7	0.1	3.8	-0.9	0.1
CCOC(=O)c1c(NC(=O)C2C3CCC(O3)C2C(=O)O)sc(C)c1-c1ccc(F)cc1 (configuration not stated)	13.0*	3.3	9.9	4.3	8.7	5.7	1.0	3.6
NNC(=O)CCc1ccc(S(=O)(=O)N2CCOCC2)cc1	11.5*	4.7	3.4	-3.0	1.6	6.8	-1.1	-1.4
Cc1ccc(C(=O)Sc2cccccc2=O)cc1	3.7	3.2	15.6	0.9	5.6	1.1	/	/
CCOC(=O)C1=C(O)/C(=C\c2ccc(CNS(=O)(=O)c3ccc(Br)cc3)o2)N=C1C	1.6	-3.1	27.7*	3.0	7.8	9.5	/	/
CCCN(C(=O)C1CC(=O)N(c2ccccc2C(C)CC)C1)C1CCS(=O)(=O)C1 (configuration not stated)	-1.9	-3.2	1.9	-4.0	2.3	-0.7	/	/
Cc1n[nH]c2c([N+](=O)[O-])c(=O)[nH]c(=O)n12	/	-4.2	/	/	-0.3	-0.9	/	/
O=C(CC1C(=O)NCCN1C(=O)Nc1ccc(F)cc1)Nc1ccc(F)cc1 (configuration not stated)	9.7*	4.9	-3.7	2.0	5.5	9.6	-4.6	-1.2
CN1CCN(C(=O)CSc2ccc(Cl)cc2)CC1	-1.1	-3.4	1.4	-1.8	12.3	1.2	/	/
CCCCCCCC(=O)OCC(=O)[C@@]1(O)CC[C@H]2[C@@H]3CCC4=CC(=O)CC[C@]4(C)[C@H]3[C@@H](O)C[C@@]21C	11.1*	-15.6	-13.1	-8.7	-4.8	-1.7	2.5	3.5
Cc1c[nH]c2cccc(OCC(CNC(C)(C)C)OC(=O)c3ccccc3)c12 (configuration not stated)	0.6	2.1	1.5	2.5	-0.1	6.5	/	/
COc1cc2c(cc1OC)CN(C(=S)NC(=O)c1ccccc1)CC2	-1.1	-0.5	-2.0	4.4	2.5	8.8	/	/
